KDM5B inh: inhibitors of human KDM5B histone demethylase; Q9UGL1; KDM5B demethylase, FDH-coupled NADH fluorescence (FDH is formaldehyde dehydrogenase); Potency, µM (doses to about 57.7 µM), actives largely listed as inhibitors; actives 2.6% (n = 220,000); active means well fitted inhibition curve with a large enough effect; further: 0% is about no effect; nearly all actives have a fitted effect of over 70% in size
Target sequence (Q9UGL1 whole entry, looked up): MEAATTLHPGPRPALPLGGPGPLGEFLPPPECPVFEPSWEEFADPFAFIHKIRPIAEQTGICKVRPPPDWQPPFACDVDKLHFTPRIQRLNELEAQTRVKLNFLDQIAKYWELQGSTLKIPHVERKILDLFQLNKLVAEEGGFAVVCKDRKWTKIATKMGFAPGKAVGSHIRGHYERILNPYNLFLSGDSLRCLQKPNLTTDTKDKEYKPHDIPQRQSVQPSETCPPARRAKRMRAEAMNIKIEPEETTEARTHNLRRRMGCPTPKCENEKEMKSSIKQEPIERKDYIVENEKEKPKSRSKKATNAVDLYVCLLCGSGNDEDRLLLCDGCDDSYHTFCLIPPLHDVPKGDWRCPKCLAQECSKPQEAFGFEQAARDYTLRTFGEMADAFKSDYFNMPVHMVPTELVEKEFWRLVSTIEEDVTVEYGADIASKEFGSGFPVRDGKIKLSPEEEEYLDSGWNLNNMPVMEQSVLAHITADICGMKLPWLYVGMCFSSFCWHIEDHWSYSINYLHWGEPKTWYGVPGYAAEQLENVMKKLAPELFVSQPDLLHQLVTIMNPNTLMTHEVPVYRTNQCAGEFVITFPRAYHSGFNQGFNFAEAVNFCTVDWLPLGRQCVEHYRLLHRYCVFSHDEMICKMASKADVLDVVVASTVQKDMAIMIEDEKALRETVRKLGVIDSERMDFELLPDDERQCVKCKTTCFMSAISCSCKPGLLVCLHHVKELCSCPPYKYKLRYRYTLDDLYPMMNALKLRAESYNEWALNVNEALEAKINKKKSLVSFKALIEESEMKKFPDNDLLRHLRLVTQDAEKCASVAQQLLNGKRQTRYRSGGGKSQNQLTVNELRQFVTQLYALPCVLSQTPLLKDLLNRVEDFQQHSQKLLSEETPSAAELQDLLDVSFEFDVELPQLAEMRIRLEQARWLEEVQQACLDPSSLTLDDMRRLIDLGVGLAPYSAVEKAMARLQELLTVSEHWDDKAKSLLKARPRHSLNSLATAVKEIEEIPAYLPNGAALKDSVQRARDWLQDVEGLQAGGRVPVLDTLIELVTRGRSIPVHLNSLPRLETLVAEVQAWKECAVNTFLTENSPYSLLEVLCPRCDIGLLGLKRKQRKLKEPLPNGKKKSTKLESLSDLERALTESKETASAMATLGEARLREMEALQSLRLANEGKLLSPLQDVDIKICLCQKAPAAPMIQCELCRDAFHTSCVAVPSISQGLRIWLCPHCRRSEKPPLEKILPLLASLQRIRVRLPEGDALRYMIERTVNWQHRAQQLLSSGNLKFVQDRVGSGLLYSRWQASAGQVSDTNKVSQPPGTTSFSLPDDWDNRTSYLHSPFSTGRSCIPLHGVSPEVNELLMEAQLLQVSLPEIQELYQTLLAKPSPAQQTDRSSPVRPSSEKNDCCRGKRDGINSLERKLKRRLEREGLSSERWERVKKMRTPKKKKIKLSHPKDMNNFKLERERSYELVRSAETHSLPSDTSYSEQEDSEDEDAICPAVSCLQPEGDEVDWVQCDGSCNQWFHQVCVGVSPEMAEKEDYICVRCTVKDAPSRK
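Coupled FDH/NAD⁺ fluorescence readout. KDM5BΔAP 200 nM final; compound titration, 10 min RT preincubation; substrate mix 12.5 µM H3K4me3, 25 µM 2-OG, 50 µM Fe(II), 100 µM ascorbate, 0.25 mM NAD⁺, 0.25 U/mL FDH; ΔRFU over 30 min.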
The depositor's hits bear a star; i = inactive. Many of the other results were omitted from the sample, so hits are more common in it than they were. Potency means the concentration at half of the fitted maximal effect.

SMILES | KDM5B inh
Cc1noc2c(NC(C)C)cc(-c3cccnc3)nc12 | i
O=C(Nc1ccc(S(=O)(=O)Nc2cnc3ccccc3n2)cc1)c1ccncc1 | i
CC(C)CCn1cnc2c1c(=O)n(CC(=O)NCC1CCCO1)c(=O)n2Cc1ccccc1 (configuration not stated) | i
CCSc1ncc(CN2CCN(c3ccc4nccn4n3)CC2)cn1 | 28µM*
C=C(Br)CNCCCC | i
CCCCC(CC)C(=O)Nc1sc2c(c1C#N)CCCC2 (configuration not stated) | i
CC1CCC(c2nnc(-c3ccc(Br)cc3)o2)CC1 (configuration not stated) | i
O=C(C1CCCC1)N1CCC(CCOc2ccc(F)cc2)C1 (configuration not stated) | i
CCOC(=O)Cc1csc(NC(=O)c2nc(-c3ccccc3)oc2C)n1 | i
CC1CCC2(CC1)NC(=O)N(CC(=O)Nc1ccc(Cl)cc1)C2=O (configuration not stated) | i
O=C(O)c1ccc2c(c1)c(C(C(=O)O)N1CCN(Cc3cccnc3)CC1)cn2Cc1ccccc1 (configuration not stated) | i
CCCc1cc(=O)[nH]c(SCC(=O)N2CCN(S(=O)(=O)c3cc(C)ccc3C)CC2)n1 | i
CCCOc1cc(S(=O)(=O)N2CCN(CCO)CC2)ccc1Br | i
COCCCNc1nc(-c2c(C)noc2C)cc2cc(CN(C)C)oc12 | i
O=C(c1cnccn1)N1CCC(c2nc(C3CC3)no2)C1 (configuration not stated) | i
CCn1cc(C(=O)N2CCC3(CC2)CN(c2ccncn2)CC3CO)cn1 (configuration not stated) | i
COc1cccc(Cl)c1-c1nccc2c(=O)cc(-c3ccccn3)oc12 | i
CNC(=O)c1ccc(NC(=O)C2CCCCC2)cc1 | i
COc1ccccc1CN1CCc2nc(C(=O)N3CCOCC3)oc2CC1 | i
COc1ccccc1N1CCN(CC[C@H]2CN(C(=O)C3CC3)CC[C@H]2CC(=O)O)CC1 | i
O=C1NCCCCCN(C(=O)c2ccoc2)[C@@H]2C[C@@H](C(=O)N3CCc4ccccc4C3)C[C@H]12 | i
CC1CC(=O)Nc2cc(S(=O)(=O)NCCc3ccco3)ccc2S1 (configuration not stated) | i
CCn1c2c(c(=O)n1-c1ccccc1)CCN(C(=O)c1ccc(Cl)cc1)C2 | i
O=C(Nc1cccc2cccnc12)c1ccc(Cl)cc1Cl | i
CCCCC(CC)CNC(=S)NCc1ccc(C)cc1 (configuration not stated) | i
SMILES | KDM5B inh
O=C(O)CCSC(C(=O)N1CCCCC1)c1ccccc1 (configuration not stated) | i
COc1ccc2cc(C(=O)N(C)C3CCc4nn(C)c(=O)n4CC3)[nH]c2c1 (configuration not stated) | i
O=C(COc1ccc2c(=O)c(Oc3ccc(-c4ccccc4)cc3)coc2c1)NCc1ccccc1 | i
CCCC(=O)N1CCC2(CC1)CC(N(Cc1ccc(F)cc1)C1CC1)CCO2 (configuration not stated) | i
CC1(C(=O)N2CCc3ccccc3C2)CCCCC(=O)N1 (configuration not stated) | i
O=C(NCc1nnc2ccc(-c3ccccc3)nn12)c1cccc(Br)c1 | 22µM*
O=C(c1ccc2c(c1)OCO2)N1CCC2(CC1)C(=O)Nc1ccccc12 | i
COc1cccc(-c2cn3c(n2)N(C(=O)Cn2ccnc2)CCC3)c1 | i
COc1ccc(CNC(=O)[C@@H]2Cc3cn(Cc4cccnc4)c4cccc(c34)[C@H](CC(C)C)N2)cc1 | i
Cc1cc(C)n2nc(C(=O)NCC3COc4ccccc4C3)cc2n1 (configuration not stated) | 22µM*
Cc1ccc(-c2cc3c(=O)n(CCNC(=O)c4ccccc4F)ccn3n2)cc1C | 20µM*
O=C1CC2(CCN(CC3CCCCC3)CC2)Oc2ccccc21 | 32µM*
COc1ccc(CCNC(=O)c2ccc3c(c2)CCN3S(C)(=O)=O)cc1 | i
O=C(C1CCc2ncc(-c3ccsc3)n2C1)N1CCN(c2ccccn2)CC1 (configuration not stated) | 25µM*
OCCOCCn1cnc(-c2ccccc2)c1-c1ccc(-n2cccn2)cc1 | 32µM*
COc1cc(CN(C(=S)NCC(=O)NCc2ccc(Cl)cc2)C2CCCC2)cc(OC)c1OC | i
O=C(COc1ccccc1)N1CCC(N2CC3CC(C2)[C@H]2CCCC(=O)N2C3)CC1 (some centres not stated) | 22µM*
COc1ccc(-c2ccc3nnc(CNC(=O)c4ccc(OC)cc4C)n3n2)cc1 | 28µM*
CN(Cc1ccccc1)C(=O)c1nc2ccccn2c1CNCCCOc1cccnc1 | i
Cc1nn2c(c1-c1ccccc1-c1ccccc1)N(Cc1ccc(C(=O)O)s1)CCC2 | i
Cc1ccc(-c2nnc([C@H]3CCN(C(=O)CCC(=O)O)C3)o2)cc1 | i
O=C(NC1CCCCC1)C1CCCN(c2cnn(Cc3ccccc3)c(=O)c2)C1 (configuration not stated) | i
O=c1ncn(Cc2ccccc2)c2ccc(-c3ccc(O)c(F)c3)nc12 | i
Cc1ccc(C(=O)C(C)OC(=O)c2cc3ccccc3oc2=O)cc1 (configuration not stated) | i
COc1ccc(-c2ccc(C#N)c(SCC(=O)NCCc3ccc(OC)c(OC)c3)n2)cc1 | i
SMILES | KDM5B inh
O=C(c1cccc(O)c1)N1CC=C(c2cnc3cnc(-c4ccccc4)cn23)CC1 | 28µM*
CCc1noc(-c2cccn3c(CNC(=O)COc4ccc(F)cc4)nnc23)n1 | 22µM*
CC(C)c1ccc(NC(=S)NC2CCSc3ccccc32)cc1 (configuration not stated) | i
COc1cccc2cc(C(=O)NCc3nc(-c4ccccc4)no3)oc12 | i
CCCn1nc(C(=O)NCC(c2ccc(OC)cc2)N(C)C)c2ccccc2c1=O (configuration not stated) | i
CSc1nnc(NC(=O)c2cc(=O)c3cc(Cl)c(C)cc3o2)s1 | i
CCOC(=O)c1sc(NC(=O)C2CC(=O)N(c3ccc(C)c(C)c3)C2)nc1C (configuration not stated) | i
Cc1cccc(OCC(=O)N2C[C@@H](CO)[C@H](c3ccccn3)C2)c1 | i
CC(=O)Nc1ccc(/C(C)=N/NC(N)=S)cc1 | i
Cc1ccc(SCc2ccc(C(=O)Nc3ccccc3C(C)C)cc2)cc1 | i
Cc1ccc(S(=O)(=O)N2CC(C(=O)NC3CCCCC3)C3(CCOCC3)C2)cc1F (configuration not stated) | i
COC(=O)c1ncoc1-c1ccccc1C(=O)N1CCN(c2cc(C)ccc2C)CC1 | i
O=C(NCc1ccccc1)c1nc(-c2cccc3[nH]ccc23)no1 | i
CC(C)C[C@H](CO)NC(=O)C[C@@H]1c2nc(-c3cccnc3)sc2C[C@@H]2[C@](C)(CO)[C@H](O)CC[C@]21C | 32µM*
CC(Oc1ccc(Cl)cc1Cl)C(=O)N1CC(=O)Nc2ccccc21 (configuration not stated) | i
COc1cccc(CC(=O)Nc2ccc3c(N4CCCCC4)ncnc3c2)c1 | i
COc1cccc(Nc2ncc3c(n2)C(C)(C(=O)NCC2CC2)CC3)c1 (configuration not stated) | i
Cc1ccccc1CC(=O)N1CCC[C@H]1c1nc(-c2ccc(F)cc2)no1 | i
COc1ccc(CC(=O)N[C@H]2[C@H](O)[C@H](O)C[C@@H]2c2ccc(C(F)(F)F)nc2)cc1 | i
CCOc1ccc(-c2cc3c(=O)n(CCNC(=O)c4cccc(N(C)C)c4)ccn3n2)cc1 | 32µM*
Cc1ccc(S(=O)(=O)N2CCCC(CCC(=O)N3CCCCC3)C2)cc1 (configuration not stated) | i
CC(=O)Nc1ccc(S(=O)(=O)NC[C@@H]2C=C(C)[C@H](CC(=O)NCCN3CCOCC3)C[C@H]2C(C)C)cc1 | i

Screening data (PubChem BioAssay)
